Test results: ChEMBL document CHEMBL3988442, “University of Dundee, Small-Polar-MMV Screening Library” (2021)
For some of these results: Results with a measured potency or affinity are listed apart.

What was measured:
Parameters in all cases: scale not given: direction of the effect not stated beside the values
[1] = target: Protein translocase subunit SecA (Escherichia coli (strain K12)) (UniProt P10408); assay: Assay to Identify E. coli SecA ATPase Inhibitors; type: functional; details: 30 µM
[2] = target: T1, Ubiquitin-activating enzyme e1, putative (Leishmania donovani (strain BPK282A1)) (UniProt E9BSI1); assay: Leishmania donovani Ubiquitin Activating Enzyme (LdE1); type: functional; details: 30 µM
T1 sequence (whole entry): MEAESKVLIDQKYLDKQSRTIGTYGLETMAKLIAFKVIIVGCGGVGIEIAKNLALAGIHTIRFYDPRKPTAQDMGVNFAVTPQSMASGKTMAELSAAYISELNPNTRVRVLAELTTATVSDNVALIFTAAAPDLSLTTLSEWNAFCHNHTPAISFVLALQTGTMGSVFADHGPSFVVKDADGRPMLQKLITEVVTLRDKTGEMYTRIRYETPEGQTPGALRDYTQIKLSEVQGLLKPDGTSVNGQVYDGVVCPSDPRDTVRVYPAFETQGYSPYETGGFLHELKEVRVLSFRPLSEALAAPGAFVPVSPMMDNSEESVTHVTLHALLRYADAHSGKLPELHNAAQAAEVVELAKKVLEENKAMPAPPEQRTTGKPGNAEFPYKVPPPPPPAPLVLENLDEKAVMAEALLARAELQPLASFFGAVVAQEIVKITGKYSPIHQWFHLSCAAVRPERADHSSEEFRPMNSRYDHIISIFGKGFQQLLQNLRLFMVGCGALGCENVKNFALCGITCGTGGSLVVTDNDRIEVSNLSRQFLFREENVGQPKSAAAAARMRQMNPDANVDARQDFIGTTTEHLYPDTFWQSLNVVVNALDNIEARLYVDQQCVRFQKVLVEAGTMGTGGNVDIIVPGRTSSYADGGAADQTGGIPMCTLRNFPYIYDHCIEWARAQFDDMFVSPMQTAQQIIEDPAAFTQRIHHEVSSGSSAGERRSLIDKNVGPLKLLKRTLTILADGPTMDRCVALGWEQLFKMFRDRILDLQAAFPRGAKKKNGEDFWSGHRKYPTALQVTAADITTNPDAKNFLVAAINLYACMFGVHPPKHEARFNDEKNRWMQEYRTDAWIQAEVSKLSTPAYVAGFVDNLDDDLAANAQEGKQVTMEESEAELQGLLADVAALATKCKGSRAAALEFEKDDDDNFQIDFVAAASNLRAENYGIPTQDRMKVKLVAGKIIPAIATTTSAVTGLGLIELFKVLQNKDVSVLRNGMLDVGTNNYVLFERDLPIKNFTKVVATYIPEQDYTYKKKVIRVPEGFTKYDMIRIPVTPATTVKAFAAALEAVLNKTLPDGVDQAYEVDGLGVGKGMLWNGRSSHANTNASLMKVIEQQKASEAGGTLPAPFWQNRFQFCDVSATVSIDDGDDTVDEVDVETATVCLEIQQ

[3] = target: AMP-activated protein kinase, AMPK (Homo sapiens) (UniProt P54646+O43741+P54619+Q9UGJ0+Q9Y478+Q13131+Q9UGI9); assay: AMP-dependent Kinase enzyme assay. An in vitro enzyme assay that detects ADP turnover that is directly proportional to AMPK activity. This uses naive AMPK that is activated during the assay with MK-8722; type: functional; details: 30 µM
[4] = target: Sialic acid-binding Ig-like lectin 9 (Homo sapiens) (UniProt Q9Y336); assay: Hs-Siglec9 ALPHAscreen SOP 20170721; details: 10 µM
Trypanosoma cruzi = assay: Trypanosoma cruzi phosphomannomutase and mannose-1-phosphate guanylyltransferase assay; type: functional; details: 10 µM
[5] = target: T2, Arginase-2, mitochondrial (Homo sapiens) (UniProt P78540); assay: in vitro enzyme assay to detect the production of urea directly proportional to the activity of Arginase II; type: functional; details: 33.3 µM; note: in the data most compounds retested in dose-response had high values
T2 sequence (whole entry): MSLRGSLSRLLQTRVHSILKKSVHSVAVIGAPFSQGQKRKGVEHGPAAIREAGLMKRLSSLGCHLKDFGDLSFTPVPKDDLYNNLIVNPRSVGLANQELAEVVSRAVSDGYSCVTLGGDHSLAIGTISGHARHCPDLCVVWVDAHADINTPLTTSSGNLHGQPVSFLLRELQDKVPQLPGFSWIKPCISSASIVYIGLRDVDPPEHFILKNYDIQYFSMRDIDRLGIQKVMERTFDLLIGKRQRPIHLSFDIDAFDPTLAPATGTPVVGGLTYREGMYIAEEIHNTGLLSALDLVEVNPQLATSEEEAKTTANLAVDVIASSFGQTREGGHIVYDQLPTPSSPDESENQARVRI

[6] = target: T3, Proteasome subunit beta (Trypanosoma cruzi) (UniProt O96673); assay: Trypanosoma cruzi proteasome chymotrypsin-like activity (TcProtChymo) assay.; note: in the data most compounds retested in dose-response had high values; type: functional; details: 9.37 µM
T3 sequence (whole entry): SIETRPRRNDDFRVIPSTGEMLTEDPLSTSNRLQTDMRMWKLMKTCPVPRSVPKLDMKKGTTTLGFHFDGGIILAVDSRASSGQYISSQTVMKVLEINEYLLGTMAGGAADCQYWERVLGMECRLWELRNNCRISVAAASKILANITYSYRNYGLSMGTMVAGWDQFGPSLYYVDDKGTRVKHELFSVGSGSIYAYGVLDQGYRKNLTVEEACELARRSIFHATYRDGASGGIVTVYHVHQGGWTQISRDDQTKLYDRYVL

Homo sapiens = species: Homo sapiens; assay: To identify inhibition of the IFN signalling (Jak-Stat) pathway via expression of an eGFP reporter gene under the control of an IFN-stimulated response element (ISRE) containing MxA promoter.; type: functional; details: 30 µM
[7] = target: T4, Tyrosyl-tRNA synthetase, putative (Trypanosoma cruzi (strain CL Brener)) (UniProt Q4DSP6); assay: Trypanosoma cruzi tyrosyl tRNA synthetase (TcYRS) _High Tyrosine SOP; type: functional; details: 30 µM; note: in the data most compounds retested in dose-response had high values
T4 sequence (whole entry): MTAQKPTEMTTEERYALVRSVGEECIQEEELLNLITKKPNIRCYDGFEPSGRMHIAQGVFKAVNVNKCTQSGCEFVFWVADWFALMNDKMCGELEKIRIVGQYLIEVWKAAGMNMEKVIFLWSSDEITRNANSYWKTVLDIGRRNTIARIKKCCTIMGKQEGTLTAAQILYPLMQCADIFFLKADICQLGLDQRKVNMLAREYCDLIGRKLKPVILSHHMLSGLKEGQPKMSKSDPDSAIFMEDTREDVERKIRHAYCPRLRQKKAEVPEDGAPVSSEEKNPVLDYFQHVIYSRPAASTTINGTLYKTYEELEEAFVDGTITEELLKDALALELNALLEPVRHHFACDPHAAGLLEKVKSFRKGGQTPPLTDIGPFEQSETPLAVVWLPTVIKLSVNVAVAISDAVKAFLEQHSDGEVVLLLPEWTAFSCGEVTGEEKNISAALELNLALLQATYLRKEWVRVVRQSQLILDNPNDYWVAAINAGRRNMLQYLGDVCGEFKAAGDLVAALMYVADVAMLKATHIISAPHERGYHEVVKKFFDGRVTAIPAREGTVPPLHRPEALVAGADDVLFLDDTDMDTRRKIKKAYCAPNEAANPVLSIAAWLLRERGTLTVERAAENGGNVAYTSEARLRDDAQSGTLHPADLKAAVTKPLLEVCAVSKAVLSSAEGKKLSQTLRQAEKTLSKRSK

[8] = target: T4, Tyrosyl-tRNA synthetase, putative (Trypanosoma cruzi (strain CL Brener)); assay: Trypanosoma cruzi tyrosyl tRNA synthetase (TcYRS) SOP; type: functional; details: 30 µM
[9] = target: Chromo domain-containing protein 1 (Saccharomyces cerevisiae (strain ATCC 204508 / S288c) (Baker's yeast)) (UniProt P32657); assay: ScCHD-1 Enzyme Inhibition Assay; type: functional; details: 30 µM; note: in the data most compounds retested in dose-response had high values
Chain of Chromo domain-containing protein 1 (Saccharomyces cerevisiae (strain ATCC 204508 / S288c) (Baker's yeast)) (P32657 whole entry, the tested form may be a part): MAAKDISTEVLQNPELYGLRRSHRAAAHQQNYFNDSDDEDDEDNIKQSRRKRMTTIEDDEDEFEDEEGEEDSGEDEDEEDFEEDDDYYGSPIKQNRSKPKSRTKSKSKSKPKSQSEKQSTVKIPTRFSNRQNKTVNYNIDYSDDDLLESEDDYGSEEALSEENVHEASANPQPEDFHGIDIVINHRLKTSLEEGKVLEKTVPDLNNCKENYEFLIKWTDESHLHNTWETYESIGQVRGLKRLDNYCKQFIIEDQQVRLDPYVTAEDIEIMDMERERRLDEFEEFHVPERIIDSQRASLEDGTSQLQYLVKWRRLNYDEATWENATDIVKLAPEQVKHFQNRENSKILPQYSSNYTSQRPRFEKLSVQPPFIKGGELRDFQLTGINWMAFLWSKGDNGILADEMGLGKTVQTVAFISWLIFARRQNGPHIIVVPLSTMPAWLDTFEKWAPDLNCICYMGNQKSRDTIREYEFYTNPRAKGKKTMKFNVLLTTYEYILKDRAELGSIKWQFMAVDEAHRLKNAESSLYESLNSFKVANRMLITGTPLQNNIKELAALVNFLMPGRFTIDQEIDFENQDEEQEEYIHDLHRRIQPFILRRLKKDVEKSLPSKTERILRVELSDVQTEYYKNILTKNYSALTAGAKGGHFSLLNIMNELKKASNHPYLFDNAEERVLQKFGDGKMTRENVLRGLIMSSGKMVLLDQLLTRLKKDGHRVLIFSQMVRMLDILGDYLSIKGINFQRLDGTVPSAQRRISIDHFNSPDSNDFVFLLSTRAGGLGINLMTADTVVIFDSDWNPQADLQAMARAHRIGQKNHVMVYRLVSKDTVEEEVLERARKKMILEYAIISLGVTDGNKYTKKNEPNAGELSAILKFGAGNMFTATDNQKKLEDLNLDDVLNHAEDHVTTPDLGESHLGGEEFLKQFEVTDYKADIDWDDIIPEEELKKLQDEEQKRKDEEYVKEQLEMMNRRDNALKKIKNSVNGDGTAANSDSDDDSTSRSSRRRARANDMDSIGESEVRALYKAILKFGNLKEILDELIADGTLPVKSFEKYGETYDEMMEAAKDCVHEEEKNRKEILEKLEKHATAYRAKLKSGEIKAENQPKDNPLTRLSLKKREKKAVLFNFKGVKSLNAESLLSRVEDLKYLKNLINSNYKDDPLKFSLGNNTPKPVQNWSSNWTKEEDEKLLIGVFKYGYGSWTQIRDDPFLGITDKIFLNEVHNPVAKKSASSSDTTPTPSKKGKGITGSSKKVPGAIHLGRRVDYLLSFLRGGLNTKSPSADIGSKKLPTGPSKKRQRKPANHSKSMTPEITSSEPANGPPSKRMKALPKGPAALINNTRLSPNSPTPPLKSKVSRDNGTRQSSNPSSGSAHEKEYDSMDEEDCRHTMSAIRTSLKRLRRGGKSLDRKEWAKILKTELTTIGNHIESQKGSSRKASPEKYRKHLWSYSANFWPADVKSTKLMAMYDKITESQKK

Chain of Sialic acid-binding Ig-like lectin 9 (Homo sapiens) (Q9Y336 whole entry): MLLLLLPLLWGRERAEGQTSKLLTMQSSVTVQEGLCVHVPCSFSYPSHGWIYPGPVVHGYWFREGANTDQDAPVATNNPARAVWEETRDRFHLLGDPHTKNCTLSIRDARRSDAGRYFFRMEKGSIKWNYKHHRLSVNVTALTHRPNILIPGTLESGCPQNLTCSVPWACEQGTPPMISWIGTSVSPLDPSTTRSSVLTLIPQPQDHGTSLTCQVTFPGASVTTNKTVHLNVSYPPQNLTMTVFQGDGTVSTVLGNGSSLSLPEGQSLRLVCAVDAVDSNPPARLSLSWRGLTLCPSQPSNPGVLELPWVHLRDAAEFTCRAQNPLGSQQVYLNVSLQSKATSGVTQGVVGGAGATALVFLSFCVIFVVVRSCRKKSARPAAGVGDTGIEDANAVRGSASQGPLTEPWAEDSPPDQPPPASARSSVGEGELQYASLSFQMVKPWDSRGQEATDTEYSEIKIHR
Chain of Protein translocase subunit SecA (Escherichia coli (strain K12)) (P10408 whole entry): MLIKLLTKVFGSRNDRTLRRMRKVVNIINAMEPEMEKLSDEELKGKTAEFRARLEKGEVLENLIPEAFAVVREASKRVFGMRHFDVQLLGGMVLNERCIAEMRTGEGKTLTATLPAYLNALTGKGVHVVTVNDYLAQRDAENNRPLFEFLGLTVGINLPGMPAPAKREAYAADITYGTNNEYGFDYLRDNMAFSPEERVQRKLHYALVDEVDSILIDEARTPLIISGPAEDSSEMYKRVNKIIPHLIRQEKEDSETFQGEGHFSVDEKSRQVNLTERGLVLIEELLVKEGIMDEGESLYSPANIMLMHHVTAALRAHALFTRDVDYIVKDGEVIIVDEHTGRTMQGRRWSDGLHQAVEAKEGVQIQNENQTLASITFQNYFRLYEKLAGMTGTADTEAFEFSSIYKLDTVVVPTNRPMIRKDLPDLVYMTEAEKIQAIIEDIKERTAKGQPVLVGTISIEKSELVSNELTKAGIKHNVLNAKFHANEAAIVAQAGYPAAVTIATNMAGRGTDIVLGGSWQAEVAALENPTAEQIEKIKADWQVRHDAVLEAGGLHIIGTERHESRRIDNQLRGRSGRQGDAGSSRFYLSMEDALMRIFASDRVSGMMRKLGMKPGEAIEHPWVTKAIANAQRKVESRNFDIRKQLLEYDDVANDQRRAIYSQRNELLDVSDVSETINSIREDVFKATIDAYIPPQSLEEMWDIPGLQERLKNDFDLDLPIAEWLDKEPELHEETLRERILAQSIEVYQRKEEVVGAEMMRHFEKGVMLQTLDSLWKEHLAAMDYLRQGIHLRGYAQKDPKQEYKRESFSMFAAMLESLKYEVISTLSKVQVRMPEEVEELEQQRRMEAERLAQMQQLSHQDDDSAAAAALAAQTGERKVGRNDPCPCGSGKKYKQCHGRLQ

SMILES	Percent Effect [1] [%]	Percent Effect [2] [%]	Percent Effect [3] [%]	Percent Effect [4] [%]	Percent Effect (Trypanosoma cruzi) [%]	Percent Effect [5] [%]	Percent Effect [6] [%]	Percent Effect (Homo sapiens) [%]	Percent Effect [7] [%]	Percent Effect [8] [%]	Percent Effect [9] [%]
CN(Cc1cnn(C)c1)C(=O)c1ccc(=O)n(C)n1	-3.21	7.89	2.81	-2.3	5.16	-5.92	12.9	9.62	6.38	10.4	-4.41
O=C1NCCN1C1CCN(CCc2cccs2)CC1	-7	18.2	-1.15	-8.84	5.78	-3.16	17.5	2.25	5.71	23.5	-17.6
O=C(NCC1CCN(Cc2ccsc2)CC1)NC1CC1	1.05	7.79	2.27	-0.902	-5.62	14.8	17.2	10.3	2.12	6.41	-5.17
CC(C)c1nn(C)c(Cl)c1CNCC(O)c1cccc(F)c1 (stereo unspecified)	-7.69	5.2	-1.22	-3.98	7.35	-2.32	15.8	4.38	7.62	30.6	-7
c1cnnc(N2CCCC2CNc2nc3ccccc3o2)c1 (stereo unspecified)	-5.3	11.4	3.62	9.59	1.33	4.95	11.5	11.9	0	20.2	-16
CC(C)CC(=O)N1CCc2nc(N3CCOCC3)nc(NC(C)C)c2C1	-4.18	2.67	12.4	-0.324	-1.57	2.56	2.03	8.78	9.57	14.1	-8.4
O=C(Cc1ccc(F)cc1)NCCNCC1CNc2ccnn2C1 (stereo unspecified)	-1.32	18.9	-4.44	24.8	10.8	10	6.72	2.03	8.99	17.1	-7.92
Cc1cccc(Cn2ccc(NS(C)(=O)=O)n2)c1	-6.41	7.79	-2.37	7.5	7.77	-40	9.65	0.107	6.45	11.1	-7.65
Cc1cccc2c1cnn2CCC(=O)NCC(=O)N(C)C	-1.87	1.33	12.2	7.1	-6.68	-10	14.2	3.37	4.23	7.69	-10.3
CC(=O)c1cccc(OCCCC(=O)N(C)CCc2ccncc2)c1	-2.19	8.11	-3.93	2.37	3.67	-1.91	16.4	16.1	8.99	17.1	-2.34
CCn1ccnc1CN1CCN(CC(=O)NC(=O)NC2CC2)CC1	-0.559	13.2	1.1	4.6	3.95	0	16.5	-2.49	8.33	19.5	-6.48
